In the library only some 7.3% were active in any assay of this set; here they are far more common.
SMN2 splice enh = SMN2 splice variant enhancement | HEK293 SMN2-luciferase splicing reporter, luminescence, 30-36 h | Potency, µM (series often up to 46.1 µM), for the others: top-dose activity change, positive = activation, usual class: activators | hit rate 2.8% among 210,000; note: % of control where 0% means no effect; nearly all actives have a fitted effect of over 55% in size
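HEK293 cells carry an SMN2 minigene-luciferase reporter in which exon 7 inclusion puts luciferase in frame. Cells were seeded at 2000 cells/well, attached for 10-12 hours, then exposed to compounds for 30-36 hours at 37C before ONE-Glo luminescence.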
FLuc modulator = firefly luciferase modulation, counter-screen for miR-21 project | purified FLuc, Km substrates, luminescence inhibition | Potency, µM (highest dose often 57.5 µM), for the others: top-dose activity change, negative = inhibition, hits mostly inhibitors | hit rate 6.9% among 360,000;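 note: plate controls were vehicle for no effect and reference inhibitor for full effect; nearly all actives have a fitted effect of over 55% in size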
Target sequence (P08659 whole entry, looked up): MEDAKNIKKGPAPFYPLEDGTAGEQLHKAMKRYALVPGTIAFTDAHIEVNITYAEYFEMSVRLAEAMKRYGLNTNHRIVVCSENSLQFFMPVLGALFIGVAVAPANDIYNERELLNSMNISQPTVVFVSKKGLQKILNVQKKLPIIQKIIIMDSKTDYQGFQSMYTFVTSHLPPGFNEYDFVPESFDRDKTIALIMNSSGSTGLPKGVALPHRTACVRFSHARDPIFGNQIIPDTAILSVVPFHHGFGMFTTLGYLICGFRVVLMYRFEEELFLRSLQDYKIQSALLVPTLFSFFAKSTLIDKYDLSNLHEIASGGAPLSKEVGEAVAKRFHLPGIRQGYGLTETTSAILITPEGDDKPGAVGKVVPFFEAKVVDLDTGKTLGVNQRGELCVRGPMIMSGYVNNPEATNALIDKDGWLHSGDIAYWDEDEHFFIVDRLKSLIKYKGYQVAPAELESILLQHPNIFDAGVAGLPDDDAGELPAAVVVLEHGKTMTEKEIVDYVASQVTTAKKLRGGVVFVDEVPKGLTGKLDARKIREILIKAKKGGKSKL
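Purified P. pyralis luciferase, 10 nM final, with Km-level 10 uM D-luciferin and 10 uM ATP in 50 mM Tris acetate pH 7.5, 10 mM Mg acetate, 0.01% Tween-20, 0.05% BSA; 6-point qHTS titration about 60 µM downward; luminescence read.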
KinaseGlo FLuc = blocks Kinase-Glo luciferase, a counter-screen artifact | Kinase-Glo luciferase, ATP luminescence, 8 min | Potency, µM (top dose mostly 38.3 µM), for the others: top-dose activity change, negative = inhibition, actives largely listed as inhibitors | hit rate 0.28% among 200,000 | AID 1379; note: % is set by controls: 0 for no effect and ±100 for the full control effect; nearly all actives have a fitted effect of over 60% in size
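Compounds were added to a substrate mix at pH 7.2 (50 mM imidazole, 10 uM ATP, within the enzyme's linear range), followed by Kinase-Glo detection reagent; luminescence was measured after 8 minutes at ambient temperature.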
NPC1 prom act = activates the NPC1 promoter; Potency, µM (highest dose often 9.22 µM), for inactives: at the highest dose activation, usual class: activators; hit rate 2.4% among 320,000; AID 485313; Huh7 NPC1 promoter luciferase reporter, 24 h; note: % of control where 0% means no effect; nearly all actives have a fitted effect of over 60% in size
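Quantitative HTS used a cell-based reporter: Huh7 cells stably bearing the NPC1 promoter upstream of luciferase were treated with compounds for 24 h, and promoter activation was read as luminescence.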
Rab9 promoter act = activates the Rab9 promoter. Huh7 Rab9 promoter-luciferase reporter, luminescence, 24 h. Potency, µM (doses to about 9.22 µM), for the others: at the top dose activation, negative = inhibition, actives largely listed as activators. hit rate 2.8% among 320,000; note: % of control where 0% means no effect; nearly all actives have a fitted effect of over 60% in size
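Promoter activation is measured as luciferase luminescence in Huh7 cells stably transfected with a Rab9 promoter–luciferase construct, following 24 h compound exposure at 37 °C and 10 min reagent incubation at ambient temperature.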
Active calls of the source: *; ? = inconclusive; · = not tested or not shown; [ ] = another dose, or the depositor's remark. Calls come from the whole dose curve; as a rule, active = well fitted curve in the direction sought with a large enough effect; inconclusive = small, poorly fitted or top-dose-only effect, or another doubt; inactive = no such curve, though single readings can be large; an effect the other way counts as inactive or inconclusive. Potency is the fitted concentration of half-maximal effect.

SMILES	SMN2 splice enh	FLuc modulator	KinaseGlo FLuc	NPC1 prom act	Rab9 promoter act
Cc1coc2cc3oc(=O)c(CCC(=O)N[C@@H](CCCNC(N)=O)C(=O)O)c(C)c3cc12	·	1.6%	·	1.4%	5.5%
O=C(Cc1cccs1)N/N=C/c1ccccc1	·	?	·	4.6%	23.4%
Cc1ccc(O)c(NC(=O)c2onc(C)c2Cl)c1	·	16.9µM*	·	18.1%	-5.9%
NS(=O)(=O)c1ccc(NC(=O)Nc2ccc3c(c2)OCO3)cc1	·	15.1µM*	·	?	?
COC(=O)CC1c2ccccc2C(Cc2ccc3c(c2)OCO3)=C(C)N1C(=O)OC (centres undefined)	0.4%	·	1.2%	·	·
CCOc1ccc(NC(=O)N(Cc2cn(CC)c3ccccc23)C2CCCCCC2)cc1	?	-14.0%	·	·	·
Cc1[nH]n(-c2ccccc2)c(=O)c1N=Nc1ccccc1C(=O)O	·	16.9µM*	·	17.9%	16.6%
Cc1csc(NC(=O)CSc2nc3sc(C)c(C)c3c(=O)[nH]2)n1	13.2%	0.2%	1.2%	-0.2%	3.0%
COc1ccc(S(=O)(=O)N2CCC(c3nnnn3-c3ccccc3)CC2)cc1OC	4.9%	-9.5%	·	·	·
Cc1cc(C(=O)Nc2ccc(-n3c(C)nc4ccccc4c3=O)cc2)ccc1[N+](=O)[O-]	·	1.7%	·	·	·
Nc1ccc2c(c1)COC2=O	18.1%	16.9µM*	-2.6%	9.7%	21.5%
Cc1cccc(N/N=C2/COC(C)(C)CC2=O)c1	17.8µM*	8.49µM*	-1.1%	3.16µM*	3.16µM*
C/C(=N\Nc1nc(C)cc(C)n1)c1ccc(C)o1	·	-15.1%	·	0.5%	-3.5%
Cn1c2ccccc2c2cc(/C=N/NC(=O)c3ccc(N)cc3)ccc21	·	10.7µM*	·	-1.9%	11.8%
CC(=O)c1cccc(NC(=O)N2CCc3ccccc3C2)c1	20.5%	13.5µM*	-1.3%	3.98µM*	?
CCC1CCCCN1C(=O)Cn1c(=O)cc(C(F)(F)F)c2c(C)nn(C)c21 (centres undefined)	·	-7.8%	·	·	·
COC(=O)c1ccc2c(c1O)C(=O)c1ccccc1C2=O	-8.1%	8.49µM*	-8.1%	10.7%	13.9%
O=C(COC(=O)CNC(=O)c1ccc(Cl)cc1Cl)NCC1CCCO1 (centres undefined)	·	-1.6%	·	-6.2%	-2.6%
COC(=O)c1ccc(-c2nc(-c3cccs3)no2)cc1	10.3%	0.151µM*	?	0.316µM*	?
O=C(Nc1cccnc1)c1cc(-c2cccc(Br)c2)nc2ccccc12	·	?	·	-4.4%	-0.4%
O=C(Nc1ncccn1)c1cc(-c2cccc(Br)c2)nc2ccccc12	-15.0%	26.9µM*	1.4%	0.1%	-4.2%
CN(C)S(=O)(=O)c1ccc(C(=O)Nc2nnc(SCC(=O)NCC3CCCO3)s2)cc1 (centres undefined)	·	-1.2%	·	1.9%	1.9%
COc1cc(Cl)c(C)cc1NC(=O)c1ccc2c(c1)OCO2	·	-17.3%	·	?	?
CCN(CC)CCNC(=O)C1CCN(C(=O)c2cnn(-c3ccccc3)c2-n2cccc2)CC1	2.1%	-1.6%	·	·	·
Cc1ccc(-c2nc3nc(C)cc(N4CCN(c5cccc(C)c5)C(C)C4)n3n2)cc1 (centres undefined)	2.3%	8.49µM*	·	·	·
SMILES	SMN2 splice enh	FLuc modulator	KinaseGlo FLuc	NPC1 prom act	Rab9 promoter act
Cc1cccc(OCC(=O)Nc2ccc(Cl)c(-c3nc4ncccc4o3)c2)c1C	2.9%	0.7%	·	·	·
COc1ccc(C(=O)Oc2ccc3ccc(=O)oc3c2)cc1OC	·	-6.7%	·	0.9%	1.9%
O=C1CCCN1CCC(=O)N1CCCC(CO)(Cc2ccccc2)C1 (centres undefined)	·	16.9µM*	·	?	3.55µM*
Cc1cc(/C=C\c2nc(O)c([N+](=O)[O-])c(=O)[nH]2)c(C)n1-c1ccccc1	12.3%	10.7µM*	1.2%	-1.8%	2.0%
CC(C)CC(NC(=O)OCC1c2ccccc2-c2ccccc21)C(=O)O (centres undefined)	12.6µM*	·	-0.5%	·	·
c1ccc(OCc2nc(-c3ccccc3)no2)cc1	?	26.9µM*	0.8%	?	?
COc1ccc(NC(=O)c2sc(SC)nc2N)cc1	12.6µM*	12µM*	-10.4%	?	?
COc1ccc(Br)cc1C(=O)NC(=S)Nc1ccc(CN2CCOCC2)cc1	·	-11.6%	·	-6.2%	-0.7%
CC(C)(C)C(=O)Nc1sc(-c2ccccc2)cc1C(=O)O	·	10.7µM*	·	4.47µM*	3.16µM*
CSCC[C@H](NC(=O)Cc1c(C)c2cc3c4c(oc3cc2oc1=O)CCCC4)C(=O)O	·	10.7µM*	·	-0.1%	0.7%
CCOC(=O)/C(=N\Nc1ncnc2ccccc12)c1ccc(OC)cc1	·	5.36µM*	·	3.55µM*	3.16µM*
CCSC1=C(C#N)C2(CCCCC2)C(C#N)=C(N)N1	-13.0%	6.01µM*	-3.4%	-4.6%	12.6%
Cc1ccc(Cl)cc1N1CCN(C(=O)COc2cc(=O)n(C)c3ccccc23)CC1	-38.7%	7.0%	·	·	·
O=C(OCc1nc2ccccc2s1)c1cccs1	?	2.69µM*	-4.9%	·	·
Cc1ccc(-c2nc3sc4c(c3c(=O)n2N)CCCC4)cc1	11.2µM*	2.13µM*	-3.7%	1.26µM*	0.631µM*
Cn1c(-c2ccccc2)c(C=O)c2ccccc21	·	?	-2.5%	5.5%	0.4%
O=C1[C@@H]2CSC(c3ccc(F)cc3)N2C(=O)N1c1ccc(Cl)cc1 (some centres undefined)	-11.3%	-1.8%	·	·	·
Cc1cc2nc(CSc3ccc(Cl)cc3)cc(=O)n2[nH]1	11.8%	16.9µM*	1.6%	-2.0%	-3.2%
CCOC(=O)C(=O)Nc1cc(C)on1	·	1.69µM*	12.6µM*	2.82µM*	1.58µM*
Cc1cc(C=C2C(=O)c3ccccc3C2=O)c(C)n1C	?	3.01µM*	-4.4%	1.3%	0.2%
Cc1ccc(N2CCN(C(=O)c3ccc(Nc4nc5ccccc5n5nnnc45)cc3)CC2)c(C)c1	5.9%	1.6%	·	·	·
Cn1c(-c2ccccn2)[n+](C)c2ccccc21	·	-1.8%	-3.8%	-11.1%	1.4%
Cc1ccccc1NC(=O)c1ccc2nc(N3CCOCC3)sc2c1	·	-11.1%	·	-2.4%	?
S=C(Nc1ccc2c(c1)OCCO2)Nc1ccccc1Cl	·	15.1µM*	·	19.2%	25.3%
C/C=C\C=C\C(=O)Nc1cccc(C2=NOC3(C2)C[C@H](C(N)=O)N(C(=O)c2ccccc2C(=O)c2ccccc2)C3)c1 (some centres undefined)	·	21.3µM*	·	2.8%	-5.4%
CC1N=C2c3ccccc3N=C(SCC(=O)NCCc3ccc(Cl)cc3)N2C1=O (centres undefined)	·	2.6%	·	·	·
